The text below walks through data of PubChem BioAssay (Tox21).

Structures are written as SMILES. Several values for one entry are separate records, joined by “and”; a condition that tells them apart may be missing. Equal values may be shown once. Results filed as inconclusive are left out. Some structures have more than one record in an assay (separate samples or runs), and their calls can disagree. Activity calls are given as the source filed them. Unless noted, the call rests on the fitted dose curve; in most records, active means well fitted curve in the direction sought with a large enough effect in the repeat runs; inconclusive means weak or mixed curves; inactive means no such curve, though single readings can be large; an effect the other way counts as inactive or inconclusive.

A short description of test [1]: qHTS assay to identify small molecule antagonists of the glucocorticoid receptor (GR) signaling pathway - cell viability counter screen (AID 720693). Further: nearly all actives have a fitted effect of over 55% in size. In general terms: In qHTS, concentration-response curves come from the screen itself.
The nature of test [2]: qHTS assay for identifying genotoxic compounds that show differential cytotoxicity against isogenic chicken DT40 cell lines with known DNA damage response pathways - wild type cell line (AID 743012). Further: nearly all actives have a fitted effect of over 60% in size. Further: potency means the concentration at half of the fitted maximal effect. The method, boiled down:
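Viability of DNA repair-proficient chicken DT40 cells was assessed by CellTiter-Glo luminescence following 40 h compound exposure at 37 C/5% CO2.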

Test [3] is described as follows: qHTS assay for identifying genotoxic compounds that show differential cytotoxicity against isogenic chicken DT40 cell lines with known DNA damage response pathways - Rev3 mutant cell line (AID 743014). Further: nearly all actives have a fitted effect of over 55% in size. Further: potency means the concentration at half of the fitted maximal effect.
Test [4] in a line: qHTS assay for identifying genotoxic compounds that show differential cytotoxicity against isogenic chicken DT40 cell lines with known DNA damage response pathways - Rad54/Ku70 mutant cell line (AID 743015). Further: nearly all actives have a fitted effect of over 60% in size. Further: potency means the concentration at half of the fitted maximal effect.
Test [5] can be described thus: qHTS assay to identify small molecule antagonists of the androgen receptor (AR) signaling pathway - cell viability counter screen (AID 743033; further: nearly all actives have a fitted effect of over 45% in size).
Test [6] in a line: qHTS assay to identify small molecule antagonists of the androgen receptor (AR) signaling pathway using the MDA cell line - cell viability counter screen (AID 743041; further: nearly all actives have a fitted effect of over 45% in size). The method, boiled down: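 In this qHTS counter assay, fluorescence intensity after CellTiter-Fluor addition indicated viability of MDA-kb2 AR-luc cells given compounds and R1881 for 16 h at 37C.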
A short description of test [7]: qHTS assay to identify small molecule antagonists of the thyroid receptor (TR) signaling pathway (AID 743065). Further: nearly all actives have a fitted effect of over 55% in size. Further: potency means the concentration at half of the fitted maximal effect. The method, boiled down:
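GH3.TRE-Luc rat pituitary cells carrying two TR response elements driving luciferase were plated for 4 h, given compound plus 1 nM T3 (final), and incubated 23.5 h at 37 C. ONE-Glo luminescence measured reporter inhibition; CellTiter-Fluor fluorescence tracked cytotoxicity.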

The subject of test [8] is thyroid hormone receptor (rat, GH3 cells). Kind of test: qHTS assay to identify small molecule agonists of the thyroid receptor (TR) signaling pathway (AID 743066; calls by dose curve).
Test [9] concerns the target Estrogen receptor (Homo sapiens) (UniProt P03372). In words: qHTS assay to identify small molecule antagonists of the estrogen receptor alpha (ER-alpha) signaling pathway (AID 743069; active means well fitted curve in the direction sought with a large enough effect in the signal ratio in the repeat runs, not every such curve was filed as active; the % refers to the signal ratio). The method, boiled down:
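A 17beta-estradiol challenge was applied right after compound transfer to ER-alpha-UAS-bla HEK293 cells previously kept in charcoal-stripped serum. Plates stood 18 hr at 37C and 5% CO2; fluorescence was read following 2 hr FRET substrate loading at room temperature.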

Test [10] in a line: qHTS assay to identify small molecule antagonists of the estrogen receptor alpha (ER-alpha) signaling pathway - cell viability counter screen (AID 743074; calls by dose curve;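 further: HEK293 cells carrying ER-alpha-UAS-bla reporter stimulated with 17beta-estradiol; nearly all actives have a fitted effect of over 45% in size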).
The target in test [11] is Estrogen receptor (Homo sapiens) (UniProt P03372). Kind of test: qHTS assay to identify small molecule agonists of the estrogen receptor alpha (ER-alpha) signaling pathway (AID 743075; calls by dose curve;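 further: HEK293 GripTite cells with ER-alpha and UAS-driven beta-lactamase reporter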).
For test [12] the target is unchanged. Kind of test: qHTS assay to identify small molecule agonists of the estrogen receptor alpha (ER-alpha) signaling pathway using the BG1 cell line (AID 743079). Further: nearly all actives have a fitted effect of over 20% in size. Further: potency means the concentration at half of the fitted maximal effect.
Test [13] in a line: qHTS assay to identify small molecule antagonists of the estrogen receptor alpha (ER-alpha) signaling pathway using the BG1 cell line (AID 743080; calls by dose curve; further: series mostly up to about 70 µM; nearly all actives have a fitted effect of over 25% in size). The procedure, abridged: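 Antagonist mode: compounds in DMSO were pinned onto BG1-Luc-4E2 cells alongside 17beta-estradiol agonist, incubated 21.5 h, and ERE-driven luciferase measured with ONE-Glo. Cytotoxicity was multiplexed using CellTiter-Fluor fluorescence.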

The target of a further test is Aromatase (Homo sapiens) (UniProt P11511). In words: qHTS assay to identify aromatase inhibitors (AID 743083). Further: nearly all actives have a fitted effect of over 55% in size. Further: potency means the concentration at half of the fitted maximal effect.
Test [14] is described as follows: qHTS assay to identify small molecule antagonists of the estrogen receptor alpha (ER-alpha) signaling pathway using the BG1 cell line - cell viability counter screen (AID 743081).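 Further: compound given together with 17beta-estradiol as the ER stimulus; series mostly up to about 70 µM; nearly all actives have a fitted effect of over 45% in size.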
In test [15] the target is Androgen receptor (Homo sapiens) (UniProt P10275). Kind of test: qHTS assay to identify small molecule agonists of the androgen receptor (AR) signaling pathway (AID 743036; active means well fitted activation curve with a large enough effect in the signal ratio in the repeat runs, with a control signal flat, not every such curve was filed as active; the % refers to the signal ratio). The procedure, abridged: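 Reporter line: GeneBLAzer AR-UAS-bla-GripTite (HEK293). Steps: plate cells, 4 h rest, add compounds, 16 h at 37C, add LiveBLAzer B/G substrate, 2 h at RT, read fluorescence.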

The target is the same in test [16]. Kind of test: qHTS assay to identify small molecule agonists of the androgen receptor (AR) signaling pathway using the MDA cell line (AID 743040; further: nearly all actives have a fitted effect of over 20% in size). The procedure, abridged:
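Cell-based luciferase reporter: MDA-kb2, MMTV promoter (AR + GR response elements). 16 h compound exposure at 37C; ONE-Glo, 30 min RT, luminescence.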

Test [17] shares this target. Kind of test: qHTS assay to identify small molecule antagonists of the androgen receptor (AR) signaling pathway using the MDA cell line (AID 743042; further: nearly all actives have a fitted effect of over 55% in size). The procedure, abridged:
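MDA-kb2 cells (human breast carcinoma, stably carrying an MMTV-luciferase reporter responsive to AR and GR) were plated at 3,000 cells/well and preincubated 5 hr at 37C, then given compound plus R1881 agonist for 16 h. ONE-Glo luminescence was read.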

Test [18] is described as follows: qHTS assay to identify small molecule antagonists of the thyroid receptor (TR) signaling pathway - cell viability counter screen (AID 743064). Further: nearly all actives have a fitted effect of over 50% in size. The procedure, abridged:
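Plate GH3.TRE-Luc cells; incubate 4 h at 37 °C; add compound, then T3 to 1 nM final; incubate 23.5 h; add CellTiter-Fluor; incubate 30 min at 37 °C, 5% CO2; read fluorescence.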

For test [19], the target named is Androgen receptor (Homo sapiens) (UniProt P10275). Kind of test: qHTS assay to identify small molecule antagonists of the androgen receptor (AR) signaling pathway (AID 743035; active means well fitted inhibition curve with a large enough effect in the signal ratio in the repeat runs, not every such curve was filed as active; the % refers to the signal ratio). The method, boiled down: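 Reporter HEK293 cells were exposed to compounds and R1881 overnight (16 h, 37C); beta-lactamase activity was then quantified by FRET fluorescence.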

Sequence of Androgen receptor (Homo sapiens) (P10275 whole entry, looked up): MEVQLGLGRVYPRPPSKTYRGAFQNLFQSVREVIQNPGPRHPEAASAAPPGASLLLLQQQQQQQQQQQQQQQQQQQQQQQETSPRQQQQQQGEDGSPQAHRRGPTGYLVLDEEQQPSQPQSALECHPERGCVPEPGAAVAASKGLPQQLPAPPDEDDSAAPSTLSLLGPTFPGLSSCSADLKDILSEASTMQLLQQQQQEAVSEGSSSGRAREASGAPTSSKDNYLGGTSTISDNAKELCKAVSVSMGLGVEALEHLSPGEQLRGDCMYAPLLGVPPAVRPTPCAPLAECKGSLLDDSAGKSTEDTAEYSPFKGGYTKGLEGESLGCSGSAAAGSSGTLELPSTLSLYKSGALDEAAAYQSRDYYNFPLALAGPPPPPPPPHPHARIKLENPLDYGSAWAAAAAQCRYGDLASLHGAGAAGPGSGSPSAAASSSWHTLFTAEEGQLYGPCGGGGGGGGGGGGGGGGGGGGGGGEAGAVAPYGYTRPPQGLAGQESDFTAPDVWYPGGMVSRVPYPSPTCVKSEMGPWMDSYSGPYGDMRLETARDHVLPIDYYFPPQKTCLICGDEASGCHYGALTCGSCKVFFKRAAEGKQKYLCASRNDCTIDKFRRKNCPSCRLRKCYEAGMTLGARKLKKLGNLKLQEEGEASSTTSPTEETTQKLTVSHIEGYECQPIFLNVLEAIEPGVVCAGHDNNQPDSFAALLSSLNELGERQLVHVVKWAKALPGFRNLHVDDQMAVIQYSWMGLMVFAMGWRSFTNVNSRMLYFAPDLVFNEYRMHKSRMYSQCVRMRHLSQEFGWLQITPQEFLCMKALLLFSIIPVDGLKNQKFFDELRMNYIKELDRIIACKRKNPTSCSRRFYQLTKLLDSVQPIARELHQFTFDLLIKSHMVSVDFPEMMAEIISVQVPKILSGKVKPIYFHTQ
Sequence of Estrogen receptor (Homo sapiens) (P03372 whole entry, looked up): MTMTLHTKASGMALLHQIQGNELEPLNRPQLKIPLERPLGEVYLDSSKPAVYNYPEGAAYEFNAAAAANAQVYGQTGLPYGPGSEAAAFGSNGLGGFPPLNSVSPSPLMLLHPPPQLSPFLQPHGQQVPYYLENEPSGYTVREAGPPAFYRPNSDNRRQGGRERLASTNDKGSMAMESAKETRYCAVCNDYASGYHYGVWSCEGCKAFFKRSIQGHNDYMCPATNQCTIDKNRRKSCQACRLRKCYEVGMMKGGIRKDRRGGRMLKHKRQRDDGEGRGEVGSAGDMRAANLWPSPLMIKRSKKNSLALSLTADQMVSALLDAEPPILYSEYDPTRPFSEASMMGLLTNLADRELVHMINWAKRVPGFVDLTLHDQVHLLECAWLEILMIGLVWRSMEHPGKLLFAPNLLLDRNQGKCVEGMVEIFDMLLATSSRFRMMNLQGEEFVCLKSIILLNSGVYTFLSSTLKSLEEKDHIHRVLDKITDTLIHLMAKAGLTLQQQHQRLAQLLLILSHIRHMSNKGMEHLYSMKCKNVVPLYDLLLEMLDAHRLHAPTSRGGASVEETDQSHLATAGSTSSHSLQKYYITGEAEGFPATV
Sequence of Aromatase (Homo sapiens) (P11511 whole entry, looked up): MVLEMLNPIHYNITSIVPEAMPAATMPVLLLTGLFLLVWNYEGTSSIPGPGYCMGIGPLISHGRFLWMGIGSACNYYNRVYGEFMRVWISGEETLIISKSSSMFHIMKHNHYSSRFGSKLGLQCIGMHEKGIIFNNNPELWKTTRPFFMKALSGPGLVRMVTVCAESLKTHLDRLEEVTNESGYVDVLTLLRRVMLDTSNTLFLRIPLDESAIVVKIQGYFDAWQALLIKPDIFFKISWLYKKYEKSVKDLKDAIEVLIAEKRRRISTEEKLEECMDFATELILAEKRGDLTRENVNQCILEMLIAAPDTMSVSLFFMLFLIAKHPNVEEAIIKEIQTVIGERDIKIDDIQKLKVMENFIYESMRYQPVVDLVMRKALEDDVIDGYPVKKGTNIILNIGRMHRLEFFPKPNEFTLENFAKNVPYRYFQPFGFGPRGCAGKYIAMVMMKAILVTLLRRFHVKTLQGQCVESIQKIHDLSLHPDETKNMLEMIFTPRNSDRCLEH

Take `FC(F)(F)C(F)(F)C(F)(F)C(F)(F)C(F)(F)F`: the Potency result in [1], in test [2], in test [3], in test [4], in [5] and in test [6] was “inactive” throughout. The Potency result in [7], in [8], in [9], in test [10], in [11] and in [12] was “inactive” each time. For the same compound, the Potency entry (in test [13]; with Aromatase (Homo sapiens)) was “inactive” in each case.
As for `CCCCC[C@H](O)/C=C/[C@@H]1[C@@H](C/C=C\CCCC(=O)O)[C@@H](O)C[C@H]1O`, the Potency result in test [1], in test [2], in test [3], in [4], in test [5] and in [6] was “inactive” each time. The Potency result (in test [10]; in [14]; in the test with Aromatase (Homo sapiens)) was “inactive” each time. In test [12], the Potency was 29.8 µM (active).
`Oc1ccc(Cl)c2c1CCC2`: the Potency result in test [1], in [2], in test [3], in [4], in test [15] and in test [16] was “inactive” each time. For the same compound, the Potency result in test [6], in test [17], in [18], in test [7], in [8] and in test [10] was “inactive” in each case. The Potency entry (in test [11]; in test [12]; in test [13]; in test [14]; with Aromatase (Homo sapiens)) was “inactive” each time.
With `C=C1[C@@H]2CC[C@@H](C2)C1(C)C`, the Potency entry in test [1], in test [2], in test [3], in [4], in test [5] and in test [18] was “inactive” throughout. Further, the Potency result in test [7], in [8], in test [9], in test [10], in test [11] and in test [13] was “inactive” throughout. In addition, the Potency entry (in [14]; with Aromatase (Homo sapiens)) was “inactive” throughout. In addition, the Potency in test [12] was 29.8 µM (active).
For `C(=C\c1ccncc1)/c1ccccc1`, the Potency entry in test [1], in test [5], in test [6], in test [7], in test [8] and in test [9] was “inactive” in each case. The Potency result in test [10], in test [11] and in test [14] was “inactive” each time. In addition, the Potency entry in test [2] was “inactive and 26.6 µM (active)”; in test [3] it was “inactive and 26.6 µM (active)”; in test [4] it was “inactive and 26.6 µM (active)”; in test [12], 13.3 µM (active); in the test with Aromatase (Homo sapiens), “inactive and 21.1 µM (active)”.
Take `CN(Cc1ccccc1)Cc1ccccc1`: the Potency entry in test [1], in [2], in test [3], in [4], in [6] and in test [18] was “inactive” in each case. Further, the Potency result in [7], in test [8], in test [9], in test [10], in [11] and in test [12] was “inactive” in each case. The Potency entry (in test [13]; in test [14]; with Aromatase (Homo sapiens)) was “inactive” throughout.
Regarding `CCN(CC)CCNC(=O)c1ccc(NS(C)(=O)=O)cc1`, the Potency result in test [1], in test [2], in [3], in test [4], in test [5] and in test [6] was “inactive” each time. In addition, in the test with Aromatase (Homo sapiens), the Potency entry was “inactive”.
Turning to `C=CC[N@@+]12CC[C@@]34c5ccccc5N5/C=C6/[C@H]7C[C@H]8[C@@]9(CC[N@@+]8(CC=C)C/C7=C/CO)c7ccccc7N(/C=C(/[C@@H](C[C@@H]31)/C(=C\CO)C2)[C@H]54)[C@@H]69`, the Potency result in test [1], in [2], in test [3], in test [4], in test [5] and in test [6] was “inactive” in each case. In addition, the Potency entry (in test [7]; in test [8]; in test [10]; with Aromatase (Homo sapiens)) was “inactive” each time.
For `O=C(O)c1cc2cc(Cc3cccnc3)ccc2o1`, the Potency result in [1], in test [2], in test [3], in test [4], in test [5] and in test [6] was “inactive” each time. Further, the Potency entry in test [7], in [8], in test [9], in test [10], in test [13] and in test [14] was “inactive” in each case. Also, the Potency entry with Aromatase (Homo sapiens) is “inactive”. Also, the Potency in test [12] was 18.8 µM (active).
Consider `CC(C)(Oc1ccc(C2CCCc3ccccc32)cc1)C(=O)O` (stereo not given), for which the Potency result in [1], in test [2], in test [3], in [4], in test [19] and in test [15] was “inactive” each time. For the same compound, the Potency result in test [16], in test [6], in test [17], in test [7], in test [8] and in test [9] was “inactive” in each case. For the same compound, the Potency result (in test [10]; in test [11]; in [13]; in test [14]; with Aromatase (Homo sapiens)) was “inactive” throughout. In addition, the Potency in test [12] is 18.8 µM (active).
Consider `C[C@H](Cc1ccc(O)c(O)c1)[C@@H](C)Cc1ccc(O)c(O)c1`, for which the Potency entry in [1], in test [5], in test [6], in [8], in [9] and in test [10] was “inactive” in each case. The Potency result (in test [11]; in test [12]; in test [13]; in [14]; with Aromatase (Homo sapiens)) was “inactive” throughout. For the same compound, the Potency in [2] was 10.6 µM (active); in test [3], 23.7 µM (active); in [4], 10.6 µM (active); in test [7], 8.41 µM (active).
Regarding `CC[N+](CC)(CC)CCC(O)(c1ccccc1)C1CCCCC1` (stereo not given), the Potency result in test [1], in test [2], in test [3], in test [4], in test [5] and in test [6] was “inactive” throughout. Also, the Potency entry (in test [10]; with Aromatase (Homo sapiens)) was “inactive” each time.
As for `CC(C)c1ncc([N+](=O)[O-])n1C`, the Potency entry in [1], in [2], in test [3], in test [4], in test [16] and in test [6] was “inactive” each time. Besides, the Potency result in test [17], in [18], in test [7], in test [8], in test [10] and in test [14] was “inactive” in each case. Further, the Potency result with Aromatase (Homo sapiens) was “inactive”.
`CC1CCCC(C)N1NC(=O)c1ccc(Cl)c(S(N)(=O)=O)c1` (stereo not given): the Potency result in test [1], in test [2], in test [3], in test [4], in [6] and in test [18] was “inactive” throughout. In addition, the Potency result in test [7], in [8], in [9], in test [10], in test [11] and in test [12] was “inactive” each time. Further, the Potency entry (in test [13]; in [14]; in the test with Aromatase (Homo sapiens)) was “inactive” in each case.
